FBW7 act: human FBW7 E3 ligase activation, primary screen | Q969H0 | AlphaScreen FBW7–phospho-cyclin E peptide binding, activator screen | normalized activity (activation), % at 26.1 µM | actives 0.13% (n = 650,000) | AID 1259310; in the data active = normalized activity above about 1.9%;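 note: purified mutant Fbw7 with reduced substrate affinity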
TEAD-YAP inh: TEAD-YAP interaction inhibition. HEK-TIYL cells, TEAD-Gal4/YAP UAS-luciferase luminescence. inhibition, % at 9.12 µM. actives 1.4% (n = 640,000); in the data active = inhibition above about 32%
GPR151 activ: activators of human GPR151 | Q8TDV0 | PathHunter beta-arrestin GPR151 cells, luminescence | activation, % at 11.2 µM | actives 1% (n = 650,000); in the data active = activation above about 4.9%
Target sequence (Q8TDV0 whole entry, looked up): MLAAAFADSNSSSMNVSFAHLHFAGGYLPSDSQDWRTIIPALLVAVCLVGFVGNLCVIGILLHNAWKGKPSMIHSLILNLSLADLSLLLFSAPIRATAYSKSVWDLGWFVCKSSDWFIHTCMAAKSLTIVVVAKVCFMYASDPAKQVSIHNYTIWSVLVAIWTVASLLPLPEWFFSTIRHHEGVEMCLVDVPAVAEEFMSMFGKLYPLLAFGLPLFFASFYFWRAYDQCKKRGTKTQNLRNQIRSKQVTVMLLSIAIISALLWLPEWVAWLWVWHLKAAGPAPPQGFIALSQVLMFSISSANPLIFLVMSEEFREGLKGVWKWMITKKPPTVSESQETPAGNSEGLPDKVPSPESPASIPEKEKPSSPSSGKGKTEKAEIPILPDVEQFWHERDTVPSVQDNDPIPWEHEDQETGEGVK
MITF inh: blocks human microphthalmia-associated transcription factor. O75030. AlphaScreen MITF homodimerization, bead proximity signal. inhibition, % at 2.6 µM. actives 0.91% (n = 650,000). AID 1259374; in the data active = inhibition above about 50%
GPR151 conf act: human GPR151 activation, confirmation screen | activation, % at 11.2 µM | GPR151 PathHunter beta-arrestin cells, luminescence, 90 min; % of EA-reagent control over plate median | shares compounds with GPR151 activ | 6,700 tested, under 10 active;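 active = mean percent activation across replicates above the confirmation screen cutoff of 4.91%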
GPR119 ag: counter-screen for GPR151 activators: effect on human GPR119. shares compounds with GPR151 activ. GPR119 PathHunter beta-arrestin cells, luminescence, 90 min; 0 = compound-well median, 100 = enzyme-acceptor control. activation, % at 11.2 µM. actives 0.3% (n = 6,700);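 active = mean percent activation in the counterscreen above 29.09%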;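 note: counterscreen on off-target GPR119 to flag nonselective hits from the GPR151 activator screen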
Of the large screens only hits and unclear results are named; the others gave an inactive call (follow-up assays come after a bar, where shown); ! = repeats disagree. In the library only some 3.4% were active in any assay of this set; here they are far more common.

O=C(Nc1ccc(-c2nc3ccccc3[nH]2)cc1)c1ccc(Cl)c([N+](=O)[O-])c1	none
O=C(NCCO)C(C(=O)c1ccccc1)n1ccccc1=O (stereo unspecified)	none
CS(=O)(=O)N(Cc1ccccc1)c1ccc(C(=O)NCCSCc2ccc(Cl)cc2)cc1	none
Cc1nc2ccccc2n1CCNS(=O)(=O)c1ccc(F)cc1	GPR151 activ 6.4 | GPR151 conf act inactive | GPR119 ag inactive
CCCCCCCC/C=C\CCCCCC(=O)O	GPR151 activ 8.7 (no result: FBW7 act, TEAD-YAP inh) | GPR151 conf act inactive | GPR119 ag inactive
COc1cccc(-c2nc(CS(=O)(=O)CC(=O)Nc3ccc(C)cc3C)c(C)o2)c1	none
Cn1c(=O)n(C)c2cc(S(=O)(=O)Nc3cccc(C(F)(F)F)c3)ccc21	GPR151 activ 5.1 | GPR151 conf act inactive | GPR119 ag inactive
CCOC(=O)C1CCCN(CCC(C)c2ccccc2)C1 (stereo unspecified)	GPR151 activ 8.1 | GPR151 conf act inactive | GPR119 ag inactive
CC/C(C)=N\NC(=O)c1ccc(N)cc1	none
CS(=O)(=O)N1CCN(C(=S)NCc2ccc(Cl)cc2)CC1	GPR151 activ 6.8 | GPR151 conf act inactive | GPR119 ag inactive
CCOC(=O)C1=C(CN2CCCc3ccccc32)NC(=O)NC1c1ccccc1 (stereo unspecified)	none
Cc1csc(Sc2ccc([N+](=O)[O-])cc2C(=O)OCC(=O)Nc2cc(C)on2)n1	none
O=C(O)CCc1nn2c3ccccc3n(CCN3CCCCC3)c2nc1=O	none
CCOc1cccc(CN2CCC(C(=O)NCc3ccccn3)CC2)c1O	GPR151 activ 8.7, MITF inh 53.6 | GPR151 conf act inactive | GPR119 ag inactive
COC(=O)C(C)N1C(=O)S/C(=C/c2cccn2C)C1=O (stereo unspecified)	GPR151 activ 5.5 | GPR151 conf act inactive | GPR119 ag inactive
O=C(NCc1cccc(C(F)(F)F)c1)c1cnc(-c2ccccc2)s1	GPR151 activ 7.6 | GPR151 conf act inactive | GPR119 ag inactive
CC/C(C)=N/NC(=O)c1ccc(C(=O)N/N=C(\C)CC)cc1	GPR151 activ 8.3 | GPR151 conf act inactive | GPR119 ag inactive
CC(=O)Nc1ccc(S(=O)(=O)Nc2nnc(-c3ccc(F)cc3)s2)cc1	GPR151 activ 6.7 | GPR151 conf act inactive | GPR119 ag inactive
Cc1ccc(-c2nnc(Nc3ccc(Br)cc3)c3ccccc23)cc1S(=O)(=O)N1CCOCC1	GPR151 activ 5.0 | GPR151 conf act inactive | GPR119 ag inactive
COc1ccc(C(=O)Nc2cc(C(N)=O)ccc2OC)cc1	none
COCCN(Cc1ccccn1)C(Cc1ccccc1)C1CCN(Cc2cnn(C)c2)CC1 (stereo unspecified)	none
O=C(CCn1c(=O)[nH]c2ccccc21)NCC1Cc2cc(Cl)cc(-c3ncccn3)c2O1 (stereo unspecified)	none
COc1ccc(CNC(=O)C/C(C)=N/NC(=O)c2ccccc2F)cc1	none
COC(=O)c1ccc(OC(=O)C2CC(=O)N(c3ccc(C)cc3C)C2)cc1 (stereo unspecified)	GPR151 activ 5.0 | GPR151 conf act inactive | GPR119 ag inactive
Nc1nonc1/C(=N/O)N1CCN(c2ccc(C(F)(F)F)cc2[N+](=O)[O-])CC1	none
O=S(=O)(NCc1ccncc1)c1ccc(I)cc1	TEAD-YAP inh 40, GPR151 activ 9.7 | GPR151 conf act inactive | GPR119 ag inactive
COc1ccc(-n2ncc3c(=O)[nH]cnc32)cc1	none
CCc1nc2sc(C(=O)OC)c(N)c2c2c1CCCC2	none
c1ccc(CNc2nc(N3CCC(N4CCOCC4)CC3)nc3c2ncn3-c2ccsc2)cc1	none
COc1ccc(/C(C)=N\NC(=O)COc2ccc(C)cc2C)cc1OC	none
c1ccc(-c2noc(-c3cccc4ccccc34)n2)nc1	none
COc1ccccc1-c1nnc(SCc2nnc(-c3cccc([N+](=O)[O-])c3)o2)n1C	GPR151 activ 6.3 | GPR151 conf act inactive | GPR119 ag inactive
O=C(Nc1cccc(O)c1)c1cc([N+](=O)[O-])ccc1Cl	GPR151 activ 6.4 | GPR151 conf act inactive | GPR119 ag inactive
Cn1c(=O)c2c(nc(NCCOCCO)n2Cc2ccc(Cl)c(Cl)c2)n(C)c1=O	GPR151 activ 5.2 | GPR151 conf act inactive | GPR119 ag inactive
Cc1noc(C)c1C(=O)Nc1ccc(S(=O)(=O)Nc2ccc(Cl)cc2)cc1	none
COc1ccccc1NC(=O)C(=O)NCCC(C)C	none
CCOc1ccc(N2CCN(CCNC(=O)Nc3cccc(Cl)c3)CC2)cc1	GPR151 activ 5.5 | GPR151 conf act inactive | GPR119 ag inactive
CC(=O)c1cc(C#N)c(SCCC(C)C)nc1C	GPR151 activ 7.9 | GPR151 conf act inactive | GPR119 ag inactive
COc1ccccc1CNC(=O)c1sc2nc(C)nc(N3CCCCC3)c2c1C	GPR151 activ 5.2 | GPR151 conf act inactive | GPR119 ag inactive
Cc1ccc2c(c1)N(CCCC(=O)NCCN1CCN(C)CC1)C(=O)CO2	none
FC(F)(F)c1cccc(NCc2cn3ccccc3n2)c1	none
COc1cccc(NS(=O)(=O)c2ccc3c(c2)[C@H]2C=CC[C@H]2[C@@H](c2cccc(C)c2)N3)c1	none
CCCCN(CC)C(=O)CSc1nc2n[nH]c(C)c2c(=N)n1-c1cccc(OC)c1	none
CC(C)c1ccc(NC(=O)c2cc(S(=O)(=O)NCCc3ccccc3)ccc2F)cc1	GPR151 activ 5.8 | GPR151 conf act inactive | GPR119 ag inactive
CCCS(=O)(=O)c1c(S(=O)(=O)CCC)c2c3ccccc3ccn2c1C(=O)c1ccc(F)cc1	none
Cc1ccc(NC(=O)CN2CCN(c3ccc(Cl)cc3)CC2)cc1F	none
CN(C)C=Nc1ccc2nonc2c1	none
Cc1cccc(C(=O)NCC(c2ccco2)S(=O)(=O)c2ccc(F)cc2)c1 (stereo unspecified)	none
CCCCC/C=C\C/C=C\C/C=C\CCCCCCC(=O)OCC	GPR151 activ 9.1 (no result: FBW7 act, TEAD-YAP inh) | GPR151 conf act inactive | GPR119 ag inactive
CN1CCC(=NNC(=O)c2ccccc2)CC1	none
O=C(N/N=C/c1cccc(Br)c1)C1CC(=O)N(c2ccccc2)C1 (stereo unspecified)	FBW7 act 2.8, GPR151 activ 5.3 | GPR151 conf act inactive | GPR119 ag inactive
O=C(NCc1cccc(C(F)(F)F)c1)C1CCN(c2ccc(NC3CCN(Cc4ccccc4)CC3)nn2)CC1	TEAD-YAP inh 38, GPR151 activ 5.6 | GPR151 conf act inactive | GPR119 ag inactive
CN1C(=O)CC(Nc2ccc(N(C)C)cc2)C1=O (stereo unspecified)	GPR151 activ 7.3 | GPR151 conf act inactive | GPR119 ag inactive
CCc1cccc(CC)c1NC(=O)C1CC(=O)N(c2ccccc2OC)C1 (stereo unspecified)	GPR151 activ 8.6 | GPR151 conf act inactive | GPR119 ag inactive

Bioassay records deposited in PubChem BioAssay by The Scripps Research Institute Molecular Screening Center.
